Source: ChEMBL document CHEMBL2218924, “A broad activity screen in support of a chemogenomic map for kinase signalling research and drug discovery” (Biochem J, 2013)

How the values were obtained:
[1] = target: Death-associated protein kinase 1 (Homo sapiens) (UniProt P53355); conditions: at 10 µM
[2] = target: T1, Serine/threonine-protein kinase DCLK2 (Homo sapiens) (UniProt Q8N568); conditions: at 1 µM
T1 sequence (whole entry): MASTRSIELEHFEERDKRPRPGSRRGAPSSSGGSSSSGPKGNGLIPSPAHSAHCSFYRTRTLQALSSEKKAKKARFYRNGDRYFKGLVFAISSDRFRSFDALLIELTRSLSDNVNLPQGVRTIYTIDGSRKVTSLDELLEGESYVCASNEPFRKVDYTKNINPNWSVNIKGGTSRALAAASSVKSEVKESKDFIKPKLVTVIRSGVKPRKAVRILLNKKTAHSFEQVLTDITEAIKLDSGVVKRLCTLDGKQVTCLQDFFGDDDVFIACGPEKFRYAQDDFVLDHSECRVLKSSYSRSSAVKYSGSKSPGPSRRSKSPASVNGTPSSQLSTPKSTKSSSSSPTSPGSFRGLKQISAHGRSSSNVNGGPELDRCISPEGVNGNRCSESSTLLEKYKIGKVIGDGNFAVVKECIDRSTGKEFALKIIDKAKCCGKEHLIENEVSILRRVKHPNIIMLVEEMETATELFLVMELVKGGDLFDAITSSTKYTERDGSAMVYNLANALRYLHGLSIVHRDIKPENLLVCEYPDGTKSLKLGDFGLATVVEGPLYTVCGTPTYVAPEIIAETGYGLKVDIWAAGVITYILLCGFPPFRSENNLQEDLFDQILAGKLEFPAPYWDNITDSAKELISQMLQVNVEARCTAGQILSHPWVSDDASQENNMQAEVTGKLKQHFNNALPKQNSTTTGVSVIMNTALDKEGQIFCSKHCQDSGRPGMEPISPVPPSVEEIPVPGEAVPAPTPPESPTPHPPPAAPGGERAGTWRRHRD

[3] = target: T1, Serine/threonine-protein kinase DCLK2 (Homo sapiens); conditions: at 10 µM
[4] = target: T2, Myotonin-protein kinase (Homo sapiens) (UniProt Q09013); conditions: at 1 µM
T2 sequence (whole entry): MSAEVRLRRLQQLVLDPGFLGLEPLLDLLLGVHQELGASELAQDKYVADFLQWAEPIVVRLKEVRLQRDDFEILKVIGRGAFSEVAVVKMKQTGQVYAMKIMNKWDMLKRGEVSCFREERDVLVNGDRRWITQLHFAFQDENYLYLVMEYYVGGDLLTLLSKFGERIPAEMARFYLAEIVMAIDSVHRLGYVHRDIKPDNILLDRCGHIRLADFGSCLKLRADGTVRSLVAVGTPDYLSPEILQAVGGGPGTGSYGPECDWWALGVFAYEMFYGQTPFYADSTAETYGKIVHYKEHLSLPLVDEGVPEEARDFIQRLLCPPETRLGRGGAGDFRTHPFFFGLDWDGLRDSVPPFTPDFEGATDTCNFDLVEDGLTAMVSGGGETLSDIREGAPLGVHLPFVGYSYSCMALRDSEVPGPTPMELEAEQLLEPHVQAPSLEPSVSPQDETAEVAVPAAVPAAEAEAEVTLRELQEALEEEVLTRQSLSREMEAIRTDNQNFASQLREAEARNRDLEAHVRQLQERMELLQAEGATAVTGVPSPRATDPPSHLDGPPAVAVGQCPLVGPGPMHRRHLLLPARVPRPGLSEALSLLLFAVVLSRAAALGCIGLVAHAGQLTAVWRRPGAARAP

[5] = target: T2, Myotonin-protein kinase (Homo sapiens); conditions: at 10 µM
[6] = target: T3, Serine/threonine-protein kinase 17A (Homo sapiens) (UniProt Q9UEE5); conditions: at 1 µM
T3 sequence (whole entry): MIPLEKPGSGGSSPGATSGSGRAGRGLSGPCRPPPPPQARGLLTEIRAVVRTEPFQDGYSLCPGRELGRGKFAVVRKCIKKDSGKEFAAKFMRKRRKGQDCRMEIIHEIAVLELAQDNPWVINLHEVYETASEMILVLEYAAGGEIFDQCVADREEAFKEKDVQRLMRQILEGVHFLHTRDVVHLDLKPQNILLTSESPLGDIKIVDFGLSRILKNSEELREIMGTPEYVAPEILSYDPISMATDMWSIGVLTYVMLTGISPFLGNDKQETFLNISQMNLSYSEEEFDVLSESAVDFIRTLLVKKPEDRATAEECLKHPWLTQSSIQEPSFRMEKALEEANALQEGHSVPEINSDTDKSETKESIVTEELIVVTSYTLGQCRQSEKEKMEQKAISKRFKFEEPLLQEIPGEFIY

[7] = target: T4, Discoidin domain-containing receptor 2 (Homo sapiens) (UniProt Q16832); conditions: at 10 µM
T4 sequence (whole entry): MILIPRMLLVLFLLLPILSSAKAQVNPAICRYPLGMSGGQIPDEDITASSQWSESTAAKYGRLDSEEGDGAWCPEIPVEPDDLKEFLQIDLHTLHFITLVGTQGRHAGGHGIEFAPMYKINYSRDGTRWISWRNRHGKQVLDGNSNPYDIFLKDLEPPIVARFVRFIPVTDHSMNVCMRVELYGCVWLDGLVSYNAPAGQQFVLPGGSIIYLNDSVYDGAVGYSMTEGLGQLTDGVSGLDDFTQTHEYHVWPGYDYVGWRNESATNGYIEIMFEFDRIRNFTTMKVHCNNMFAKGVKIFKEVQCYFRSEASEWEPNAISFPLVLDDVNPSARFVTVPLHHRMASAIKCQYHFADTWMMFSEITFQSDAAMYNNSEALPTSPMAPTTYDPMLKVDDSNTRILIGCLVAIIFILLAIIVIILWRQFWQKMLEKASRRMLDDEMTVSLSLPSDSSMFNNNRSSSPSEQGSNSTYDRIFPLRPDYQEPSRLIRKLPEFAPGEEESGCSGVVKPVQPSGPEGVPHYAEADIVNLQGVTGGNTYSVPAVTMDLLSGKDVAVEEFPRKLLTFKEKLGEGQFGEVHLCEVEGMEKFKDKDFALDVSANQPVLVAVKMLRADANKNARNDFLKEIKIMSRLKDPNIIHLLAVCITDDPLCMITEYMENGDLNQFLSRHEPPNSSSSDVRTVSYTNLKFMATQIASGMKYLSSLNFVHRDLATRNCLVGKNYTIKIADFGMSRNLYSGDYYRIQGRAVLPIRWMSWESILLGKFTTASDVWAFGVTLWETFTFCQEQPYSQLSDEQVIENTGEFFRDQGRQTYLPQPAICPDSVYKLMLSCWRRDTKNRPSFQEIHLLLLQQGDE

[8] = target: T4, Discoidin domain-containing receptor 2 (Homo sapiens); conditions: at 1 µM
[9] = target: Death-associated protein kinase 2 (Homo sapiens) (UniProt Q9UIK4); conditions: at 1 µM
[10] = target: Death-associated protein kinase 2 (Homo sapiens) (UniProt Q9UIK4); conditions: at 10 µM

Death-associated protein kinase 2 (Homo sapiens), sequence (Q9UIK4 whole entry, looked up): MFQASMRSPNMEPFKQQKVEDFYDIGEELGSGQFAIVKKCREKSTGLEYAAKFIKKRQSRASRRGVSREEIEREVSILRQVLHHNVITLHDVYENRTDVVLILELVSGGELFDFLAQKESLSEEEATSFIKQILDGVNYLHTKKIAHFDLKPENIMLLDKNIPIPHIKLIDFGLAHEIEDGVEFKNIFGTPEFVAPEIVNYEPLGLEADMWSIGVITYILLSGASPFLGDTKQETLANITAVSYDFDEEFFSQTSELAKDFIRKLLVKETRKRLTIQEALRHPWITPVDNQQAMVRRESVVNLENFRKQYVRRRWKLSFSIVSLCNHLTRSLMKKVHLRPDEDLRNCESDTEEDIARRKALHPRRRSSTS
Death-associated protein kinase 1 (Homo sapiens), sequence (P53355 whole entry, looked up): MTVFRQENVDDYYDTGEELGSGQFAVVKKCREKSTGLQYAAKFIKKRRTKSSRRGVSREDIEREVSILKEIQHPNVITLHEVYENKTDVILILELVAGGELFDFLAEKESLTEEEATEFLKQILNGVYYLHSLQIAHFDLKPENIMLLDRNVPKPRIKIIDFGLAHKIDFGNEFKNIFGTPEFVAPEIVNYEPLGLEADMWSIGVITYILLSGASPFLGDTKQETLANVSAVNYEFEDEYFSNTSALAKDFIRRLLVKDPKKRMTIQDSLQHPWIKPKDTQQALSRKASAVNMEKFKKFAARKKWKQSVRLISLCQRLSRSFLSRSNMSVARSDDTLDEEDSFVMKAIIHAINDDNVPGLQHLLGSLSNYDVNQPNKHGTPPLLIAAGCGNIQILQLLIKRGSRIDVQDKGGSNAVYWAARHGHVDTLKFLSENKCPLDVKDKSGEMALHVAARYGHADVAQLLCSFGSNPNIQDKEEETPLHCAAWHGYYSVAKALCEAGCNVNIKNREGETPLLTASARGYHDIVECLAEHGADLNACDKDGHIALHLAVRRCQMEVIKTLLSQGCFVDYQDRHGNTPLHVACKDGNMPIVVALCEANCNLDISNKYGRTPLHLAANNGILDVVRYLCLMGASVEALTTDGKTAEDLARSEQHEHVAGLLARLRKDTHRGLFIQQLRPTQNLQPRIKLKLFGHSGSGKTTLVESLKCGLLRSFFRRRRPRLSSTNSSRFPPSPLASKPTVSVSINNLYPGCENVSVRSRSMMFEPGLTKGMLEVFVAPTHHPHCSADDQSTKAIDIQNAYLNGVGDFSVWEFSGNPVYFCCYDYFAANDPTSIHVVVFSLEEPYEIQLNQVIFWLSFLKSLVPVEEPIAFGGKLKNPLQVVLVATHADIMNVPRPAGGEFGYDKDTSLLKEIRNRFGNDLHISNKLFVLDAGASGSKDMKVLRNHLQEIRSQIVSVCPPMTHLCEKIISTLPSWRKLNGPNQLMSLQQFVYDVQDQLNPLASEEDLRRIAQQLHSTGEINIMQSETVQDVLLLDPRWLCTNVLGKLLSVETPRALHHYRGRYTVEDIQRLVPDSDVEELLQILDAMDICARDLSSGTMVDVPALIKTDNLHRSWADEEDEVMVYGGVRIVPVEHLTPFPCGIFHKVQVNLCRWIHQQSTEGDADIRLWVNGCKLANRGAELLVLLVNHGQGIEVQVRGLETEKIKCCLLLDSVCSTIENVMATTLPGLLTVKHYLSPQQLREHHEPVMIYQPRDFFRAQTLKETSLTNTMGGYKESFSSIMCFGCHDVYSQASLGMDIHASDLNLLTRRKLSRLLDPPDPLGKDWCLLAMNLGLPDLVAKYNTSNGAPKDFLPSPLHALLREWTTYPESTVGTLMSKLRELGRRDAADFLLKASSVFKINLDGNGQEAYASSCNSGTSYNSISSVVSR

SMILES | residual activity [1] | residual activity [2] | residual activity [3] | residual activity [4] | residual activity [5] | residual activity [6] | residual activity [7] | residual activity [8] | residual activity [9] | residual activity [10]
Nc1n[nH]c2nc3ccccc3nc12 | 96% | 98% | 84% | 98% | 76% | 86% |  |  |  | 
COc1cc2ncnc(Nc3cccc(Cl)c3)c2cc1OC | 100% | 122% | 85% | 103% | 113% | 103% | 74% |  |  | 
COc1cc2nccc(Oc3ccc(NC(=O)Nc4cc(C)on4)c(Cl)c3)c2cc1OC | 69% | 99% | 104% | 100% | 148% |  | 0% | 1% |  | 
O=c1cc(N2CCOCC2)oc2c1ccc1ccccc12 | 84% | 83% | 87% |  |  | 92% | 105% | 106% | 92% | 80%
O=C1NC(=O)c2c1c1c3ccccc3[nH]c1n1cncc21 | 41% | 96% | 85% |  |  | 10% | 91% | 85% | 9% | -1%
O=C(CCCc1ccc(-c2ccccc2F)cc1)Nc1ccc(O)cc1 | 105% | 133% | 192% | 108% | 97% |  | 111% | 99% | 102% | 99%
Cn1sc(=O)n(Cc2ccccc2)c1=O | 80% | 100% | 90% |  | 81% |  | 90% | 78% | 97% | 99%
CCN(CC)CCNC(=O)c1c(C)[nH]c(/C=C2\C(=O)Nc3ccc(Cl)cc32)c1C | 31% | 68% | 24% | 52% | 68% | 3% | 44% |  | 63% | 16%
Nc1ncnc2c1cnn2-c1ccccc1 | 86% | 71% | 69% |  |  |  |  |  | 95% | 
O=C(c1ccccc1)c1ccc(N2CCOCC2)cc1O | 100% | 64% | 93% | 138% |  |  | 93% | 111% | 89% | 
COc1ccc2c(c1)c(C1=C(c3c[nH]c4ccccc34)C(=O)NC1=O)cn2CCCN(C)C | 76% | 54% | 55% | 103% | 104% |  |  | 111% | 71% | 32%
CN(C)S(=O)(=O)c1ccc2c(c1)/C(=C/c1cc3c([nH]1)CCCC3)C(=O)N2 | 99% | 55% | 55% | 113% | 92% | 70% |  |  |  | 
CC(C)(C)n1nc(Cc2cccc3ccccc23)c2c(N)ncnc21 | 88% | 85% | 107% | 108% | 119% | 120% | 29% | 75% | 96% | 106%
O=c1cc(N2CCNCC2)oc2c(-c3ccccc3)cccc12 | 82% |  | 70% | 134% | 141% | 69% |  |  | 98% | 102%
O=C(NC(NC(=S)Nc1ccc(F)c([N+](=O)[O-])c1)C(Cl)(Cl)Cl)C(c1ccccc1)c1ccccc1 (configuration not stated) | 71% | 136% | 86% | 71% |  |  | 90% | 102% | 95% | 78%
Nc1nc(Nc2ccc(S(N)(=O)=O)cc2)nn1C(=O)c1c(F)cccc1F | 96% | 68% | 25% |  |  | 77% |  |  | 97% | 77%

SMILES | residual activity [1] | residual activity [2] | residual activity [3] | residual activity [4] | residual activity [5] | residual activity [6] | residual activity [7] | residual activity [8] | residual activity [9] | residual activity [10]
O=C1Nc2ccc(Cl)cc2/C1=C/c1cc(Cl)c(O)c(Cl)c1 | 46% | 61% | 73% |  | 138% | 71% |  |  | 69% | 28%
CSc1nc(-c2ccc(F)cc2)c(-c2ccnc(NC(C)c3ccccc3)c2)[nH]1 (configuration not stated) | 96% | 137% | 100% |  |  |  | 93% | 98% | 101% | 95%
Oc1cccc(-c2nc(N3CCOCC3)c3oc4ncccc4c3n2)c1 | 76% | 94% | 65% |  |  | 116% |  |  | 93% | 
COc1cc2nccc(Oc3ccc(NC(=S)NC(=O)c4ccccc4C)cc3)c2cc1OC | 76% | 82% | 94% | 138% | 141% | 129% | 11% | 26% | 99% | 99%
CC(C)[C@H](CO)Nc1nc(Nc2cc(N)cc(Cl)c2)c2ncn(C(C)C)c2n1 | 80% | 94% | 95% | 87% | 90% |  | 88% | 95% | 99% | 97%
CC(C)N(CCC(=O)c1ccc2ccccc2c1)Cc1ccccc1 | 76% | 80% | 80% |  | 131% |  |  |  |  | 
N#Cc1c(NC(=O)c2cccc3ccccc23)sc2c1CCCC2 | 81% |  | 77% | 100% | 91% | 77% |  |  | 93% | 
CCCC(=O)Oc1ccc2[nH]c(C(=O)c3cc4ccccc4[nH]3)cc2c1 | 68% | 82% | 93% | 132% | 133% |  | 101% |  | 95% | 104%
O=C(O)/C=C/c1cc(Br)c(Br)c(Br)c1Br | 62% | 98% | 68% | 93% | 76% | 79% | 95% | 93% | 91% | 39%
CC(C)(C)c1nc2c3ccc(F)cc3c3c(=O)[nH]ccc3c2[nH]1 | 3% | 38% | 27% |  |  | 0% |  |  | 11% | 14%
Nc1ncnc2c1c(-c1ccc(Oc3ccccc3)cc1)cn2C1CCCC1 | 69% | 91% | 93% | 127% | 127% | 110% | 53% | 105% | 101% | 
Cn1c2ccccc2c2c3c(c4c5ccccc5n(CCC#N)c4c21)CNC3=O | 73% | 56% | 60% | 121% | 114% | 36% |  |  | 93% | 105%
CC(C)c1nn(-c2c(Cl)cccc2Cl)c2nc(Cc3ccc(OCCO)cc3)[nH]c(=O)c12 | 91% | 73% | 74% |  | 87% | 96% | 94% | 98% | 92% | 97%
O=C1NC(=O)C(c2cn(CCCO)c3ncccc23)=C1c1cnccn1 | 83% | 95% | 78% |  | 82% | 89% | 96% | 93% | 65% | 59%
NC(=O)Nc1sc(-c2ccc(F)cc2)cc1C(N)=O | 70% | 96% | 78% |  |  | 69% | 40% |  | 95% | 64%
